Results on 39 compounds are retold here after PubChem BioAssay (EPA / NIEHS).

SMILES strings stand for the structures. Inconclusive results are not listed. A structure can be active in one record and inactive in another. Activity calls are given as the source filed them. How the source made its calls: active means hit-call score of the fitted dose curve at least 0.9, where 1 is the maximum; inconclusive means response in the unintended direction; inactive means score below 0.9.

A short description of this assay: Tanguay_ZF_120hpf_SWIM_legacy: (Legacy) Oregon State University Tanguay Lab 120 Hour Post-fertilization zebrafish Assay for Swim Bladder Malformation (AID 2283654).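 Further: swim bladder malformation in each larva scored yes or no under brightfield.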 Here is the method: Tanguay_ZF_120hpf_legacy is a whole embryo, multiplexed endpoint assay using zebrafish larvae exposed for 120 hours post fertilization on a 96-well plate.Tanguay_ZF_120hpf_SWIM_legacy is one of one assay component(s) measured or calculated from the Tanguay_ZF_120hpf_legacy assay. It is designed to make measurements of zebrafish development as detected with brightfield microscopy of developing zebrafish embryos.Data from the assay component Tanguay_ZF_120hpf_SWIM_legacy was analyzed into 1 assay endpoints. This assay endpoint, Tanguay_ZF_120hpf_SWIM_legacy, was analyzed in the positive analysis fitting direction relative to DMSO as the negative control and baseline of activity. Using a type of morphology reporter, gain-of-signal activity can be used to understand changes in developmentals as they relate to the whole embryo. To generalize the intended target to other relatable targets, this assay endpoint is annotated to the zebrafish development intended target family, where the subfamily is swim bladder morphogenesis.
Zebrafish husbandry: Tropical 5D wild-type adult zebrafish were housed in at an approximate density of 1000 per 100 gallon tank at the Sinnhuber Aquatic Research Laboratory, Oregon State University, Corvallis, OR. Each tank was kept at standard laboratory conditions of 28C on a 14-h light/10-h dark photoperiod in fish water consisting of reverse osmosis water supplemented with a commercially available salt (Instant Ocean). Spawning funnels were placed into the tanks the night prior, and embryos were collected and staged. To increase bioavailability, the chorion was enzymatically removed using pronase (63.6mg/ml, >/= 3.5U/mg, Sigma-Aldrich: P5147) at 4 hours post fertilization (hpf) using a custom automated dechorionator.Chemical exposures: Six hpf dechorionated embryos were placed 1 embryo per well in a 96-well plate prefilled with 90 ul of EM using automated embryo placement systems (AEPS). Ten microliters of each row of dilution plate 2 was added to 2 exposure plates. The final DMSO concentration used was 0.64% (vol/vol). Thirty-two embryos were also exposed to 5uM trimethyltin chloride (positive control). Plates were sealed to prevent evaporation and foil covered to reduce light exposure and kept in a 28C incubator. Embryos were statically exposed until 120 hpf. At 24 hpf, embryos were assessed for photomotor response using a custom photomotor response analysis tool (PRAT) and for developmental toxicity endpoints (MO24: mortality at 24 hpf, DP: developmental progression, SM: spontaneous movement, and NC: notochord distortion). At 120 hpf, locomotor activity was measured using Viewpoint Zebralab and assessed for 18 endpoints. Zebrafish acquisition and analysis program (ZAAP), a custom program designed to inventory, acquire, and manage zebrafish data, was used to collect developmental endpoints as either present or absent (i.e., binary responses were recorded). If mortality occurred for an embryo (at either 24 or 120 hpf), the non-mortality endpoints were not measured.
Regarding `O=S1OCC2C(CO1)C1(Cl)C(Cl)=C(Cl)C2(Cl)C1(Cl)Cl` (stereo not given), the result was inactive.

As to `CC(C)(C)C(O)C(Oc1ccc(Cl)cc1)n1cncn1` (stereo not given), the outcome was inactive and the AC50 – broadly, the concentration giving half of the maximal activity seen – is 47.1 µM (active).

Turning to `CCOC1Oc2ccc(OS(C)(=O)=O)cc2C1(C)C` (stereo not given), the compound was classed as inactive.

For `CC(C)N(C(=O)COc1nnc(C(F)(F)F)s1)c1ccc(F)cc1`, the call was inactive.

Consider `COc1nn(CSP(=S)(OC)OC)c(=O)s1`, for which the compound was called inactive.

`CCC(C)Nc1c([N+](=O)[O-])cc(C(C)(C)C)cc1[N+](=O)[O-]` (stereo not given): the outcome was inactive.

Consider `Oc1cc(Cl)ccc1Oc1ccc(Cl)cc1Cl`, for which the outcome was inactive.

In the case of `OCCOc1ccccc1`, the outcome was inactive.

Consider `O=C(O)C(F)(F)C(F)(F)C(F)(F)C(F)(F)C(F)(F)C(F)(F)C(F)(F)F`, for which the outcome was inactive.

As for `CCN(CC)C(=O)SCc1ccc(Cl)cc1`, the compound was called inactive.

Regarding `COP(=O)(OC)OC=C(Cl)Cl`, the outcome was inactive.

On to `O=S(=O)(O)C(F)(F)C(F)(F)C(F)(F)C(F)(F)C(F)(F)C(F)(F)C(F)(F)C(F)(F)F`, for which the result was inactive.

As to `CCC(C)(C)C(=O)OC1=C(c2ccc(Cl)cc2Cl)C(=O)OC12CCCCC2`, the outcome was inactive.

As for `Clc1ccccc1-c1nnc(-c2ccccc2Cl)nn1`, the outcome was inactive.

As to `O=C(NC(=O)c1c(F)cccc1F)Nc1ccc(OC(F)(F)C(F)OC(F)(F)F)c(Cl)c1` (stereo not given), the compound was called inactive.

On to `CCCN(CCC)c1c([N+](=O)[O-])cc(C(F)(F)F)cc1[N+](=O)[O-]`, for which the outcome was inactive.

Turning to `N#Cc1c(Cl)c(Cl)c(Cl)c(C#N)c1Cl`, the compound was called inactive.

`CCc1ccc(C(=O)NN(C(=O)c2cc(C)cc(C)c2)C(C)(C)C)cc1`: the compound was classed as inactive.

Consider `Cc1[nH]c(=O)n(C(C)(C)C)c(=O)c1Cl`, for which the outcome was inactive.

As for `CCOCN(C(=O)CCl)c1c(C)cccc1CC`, the call was inactive.

Regarding `O=C1c2ccccc2C(=O)N1SC(Cl)(Cl)Cl`, the compound was called inactive.

`O=[N+]([O-])c1c(Cl)c(Cl)c(Cl)c(Cl)c1Cl`: the compound was called inactive.

Turning to `N#CN`, the compound was called inactive.

In the case of `ClC1C(Cl)C(Cl)C(Cl)C(Cl)C1Cl` (stereo not given), the call was inactive.

Turning to `CC(C)OC(=O)Nc1cccc(Cl)c1`, the call was inactive.

Turning to `CNC(=O)Oc1ccccc1OC(C)C`, the outcome was inactive.

On to `CCC(C)(NC(=O)c1cc(Cl)c(C)c(Cl)c1)C(=O)CCl` (stereo not given), for which the compound was called inactive.

Consider `CNC(=O)/C=C(\C)OP(=O)(OC)OC`, for which the result was inactive.

With `CC[C@H](C)[C@H]1O[C@]2(C=C[C@@H]1C)C[C@@H]1C[C@@H](C/C=C(\C)[C@@H](O[C@H]3C[C@H](OC)[C@@H](O[C@H]4C[C@H](OC)[C@@H](O)[C@H](C)O4)[C@H](C)O3)[C@@H](C)/C=C/C=C3\CO[C@@H]4[C@H](O)C(C)=C[C@@H](C(=O)O1)[C@]34O)O2` (tested in a mixture with another compound), the call was inactive.

Consider `COP(=S)(OC)Oc1ccc(SC)c(C)c1`, for which the outcome was inactive.

For `O=C(O)CCCOc1ccc(Cl)cc1Cl`, the result was inactive.

For the compound `Oc1ccc(Cl)cc1Cc1ccccc1`, the outcome was inactive.

For the compound `CC(C)(C)C(O)/C(=C\c1ccc(Cl)cc1Cl)n1cncn1` (stereo not given), the result was inactive.

Turning to `CNC(=O)CSP(=S)(OC)OC`, the result was inactive.

Consider `C[C@H]1[C@H](c2ccc(Cl)cc2)SC(=O)N1C(=O)NC1CCCCC1`, for which the compound was called inactive.

`CN1CSC(=S)N(C)C1`: the compound was called inactive.

Take `COP(=S)(OC)Oc1ccc([N+](=O)[O-])cc1`: the call was inactive.

Regarding `C#CCN1C(=O)COc2cc(F)c(N3C(=O)C4=C(CCCC4)C3=O)cc21`, the compound was called inactive.

With `CCCN(CCOc1c(Cl)cc(Cl)cc1Cl)C(=O)n1ccnc1`, the outcome was inactive.
